The nature of assay [1]: qHTS profiling of the MIPE4 collection as inhibitors of Plasmodium falciparum (DD2) proliferation (AID 743345). The settings on record: P. falciparum Dd2 in erythrocytes, SYBR Green DNA, 72 h; at 28.5 µM (top of the series) unless noted. The method in brief:
(§1)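 Erythrocytes infected with P. falciparum (0.3% parasitemia, 2.5% hematocrit) incubated with compounds 72 h at 37 C, 5% CO2. Lysis with saponin/Triton buffer containing SYBR Green I, overnight at room temperature in the dark; DNA fluorescence (485/535 nm) normalised to 0.29 uM artemisinin and DMSO.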
A general note: In qHTS, concentration-response curves come from the screen itself.

Assay [2] in a line: qHTS profiling of the MIPE4 collection as inhibitors of Plasmodium falciparum (DD2) proliferation (Rep 2) (AID 743346). As to conditions: P. falciparum Dd2 in erythrocytes, SYBR Green DNA, 72 h; at 28.5 µM (top of the series) unless noted. The method in brief:
as §1

A short description of assay [3]: qHTS profiling of the MIPE4 collection as inhibitors of Plasmodium falciparum (HB3) proliferation (AID 743347).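 Further: plate controls were DMSO vehicle wells for no effect and artemisinin wells for full effect.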 As to conditions: P. falciparum HB3 in erythrocytes, SYBR Green DNA, 72 h; at 28.5 µM (top of the series) unless noted. In outline: as §1
Assay [4] in a line: High-throughput drug toxicity screening in the BPDCN cell line Gen2.2 (AID 1224824).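 Further: cells exposed to compounds for 48 h before reading.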 As to conditions: Gen2.2 BPDCN cells; at 45.8 µM (top of the series) unless noted. The method in brief:
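Seed 500 exponentially growing Gen2.2 cells/well; add compounds by pin tool; incubate 48 h, 37 °C, 5% CO2; add CellTiter-Glo, 15 min RT; read luminescence. % activity vs DMSO (100%) and bortezomib (0%).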

The nature of assay [5]: High-throughput drug toxicity screening in the BPDCN cell line Cal-1 (AID 1224825). As to conditions: Cal-1 BPDCN cell viability, qHTS; at 45.8 µM (top of the series) unless noted. In outline: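 Exponentially growing Cal-1 cells, 500 per well in phenol red-free RPMI with 10% FBS, were exposed to compounds for 48 h at 37 °C, 5% CO2. Viability was read by CellTiter-Glo luminescence and normalised to DMSO (100%) and 9.2 uM bortezomib (0%).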

The nature of assay [6]: qHTS assay for measurement of the activity of small molecule inhibitors on Zika virus induced Caspase-3 activity in human iPSC derived neural progenitor cells (hNPCs) (AID 1224857; active means well fitted inhibition curve with a large enough effect; further: % of control where 0% means no effect; nearly all actives have a fitted effect of over 65% in size). In outline: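 Caspase-3/7 induction by a 6-hour ZIKV infection was quantified with a luminescent Caspase-Glo 3/7 reagent incubated 30 minutes at room temperature. Compounds were preincubated with hNPCs for 1 hour; inhibition was calculated against uninfected and infected control wells.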

A short description of assay [7]: qHTS assay for measurement of the activity of small molecule inhibitors on Zika virus induced Caspase-3 activity in human astrocytoma cells (AID 1224859; active means well fitted inhibition curve with a large enough effect;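 further: plate controls were ZIKV-infected untreated cells for no effect and uninfected cells for full effect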). The method in brief:
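In SNB-19 cells plated at 250 cells/well and grown 16-20 h, compounds were applied 1 h before ZIKV (2 FFU/cell). Six hours later caspase-3/7 luminescence was recorded.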

The nature of assay [8]: qHTS Screen of the MIPE 4.0 Collection Against Ewings Sarcoma (RDES) (AID 1259252; active means well fitted inhibition curve with a large enough effect; further: nearly all actives have a fitted effect of over 35% in size; further: potency means the concentration at half of the fitted maximal effect). In outline: (§2)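 Compound titrations go onto adherent log-phase cells 4 h after seeding, incubate 48 h at 37C, then CellTiter-Glo luminescence reports viability relative to DMSO and cell-free controls.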
Assay [9] is described as follows: qHTS Screen of the MIPE 4.0 Collection Against Ewings Sarcoma (EW8) (AID 1259255; active means well fitted inhibition curve with a large enough effect; further: nearly all actives have a fitted effect of over 35% in size; further: potency means the concentration at half of the fitted maximal effect;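 on viability: 100% = DMSO-treated cells and 0% = medium-only wells without cells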). In outline: as §2
Assay [10] can be described thus: qHTS profiling of the MIPE4 collection as inhibitors of Plasmodium falciparum (3D7) proliferation (AID 743344).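 Further: scaled between DMSO vehicle wells and 0.29 µM artemisinin as full inhibition.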 The settings on record: P. falciparum 3D7 in erythrocytes, SYBR Green DNA fluorescence, 72 h; at 28.5 µM (top of the series) unless noted. In outline:
as §1

A short description of assay [11]: qHTS Screen of the MIPE 4.0 Collection Against Ewings Sarcoma (TC32) (AID 1259256; active means well fitted inhibition curve with a large enough effect; further: nearly all actives have a fitted effect of over 45% in size; further: potency means the concentration at half of the fitted maximal effect). In outline: as §2

The structures appear in SMILES notation. Inconclusive results are not listed. The source made the active and inactive calls. Unless noted, how the calls were made is not given here.

Results on six molecules are retold here after PubChem BioAssay (NCATS).

For `N#CC1(c2cccc(C(=O)Nc3cc(Oc4ccc5nc(NC(=O)C6CC6)sc5n4)ccc3F)c2Cl)CC1`, the parasite growth remaining, % of DMSO control (lower = more inhibition) in [1] is 28.8%. In assay [2], the parasite growth, % of control (lower = inhibition) is 30.3%. In addition, the growth, % of control in assay [3] is 9.87%. The cell viability, % of control (lower = more cytotoxic) in assay [4] stood at 7.3%. In assay [5], this molecule came in with a viability (% of control) of 43.3%. The Potency entry in assay [6] and in assay [7] was “inactive” throughout. Besides, the Potency was 16.6 µM (active) in assay [8] and 20.9 µM (active) in assay [9].
Take `CCCCC[C@H](O)C=C[C@H]1[C@H](O)CC(=O)[C@H]1CCCCCCC(=O)O`: the parasite growth, % of DMSO control in assay [10] is 71.4%. The parasite growth remaining, % of DMSO control (lower = more inhibition) in [1] was 133%. The parasite growth, % of control (lower = inhibition) in assay [2] was 71.7%. Besides, the growth, % of control in assay [3] was determined as 103%. The cell viability, % of control (lower = more cytotoxic) in assay [4] was 64.6%. In assay [5], this molecule came in with a viability (% of control) of 93.2%. The Potency result in assay [6], in assay [7], in assay [8] and in assay [9] was “inactive” in each case.
In the case of `CC(C)(C)c1nc(-c2cccc(NS(=O)(=O)c3c(F)cccc3F)c2F)c(-c2ccnc(N)n2)s1`, the parasite growth remaining, % of DMSO control (lower = more inhibition) in [1] came to 16.6%. Further, the parasite growth, % of control (lower = inhibition) in [2] is 35%. Further, the growth, % of control in [3] was 10.3%. In [4], the cell viability, % of control (lower = more cytotoxic) worked out at 25.6%. The molecule also had a viability (% of control) in [5] of 55.4%. The Potency result in assay [6] and in assay [7] was “inactive” in each case. Moreover, the Potency in assay [8] was 6.62 µM (active); in [9], 18.7 µM (active).
`CC1CNc2c(cccc2S(=O)(=O)N[C@@H](CCCN=C(N)N)C(=O)N2CC[C@@H](C)C[C@@H]2C(=O)O)C1` (stereo partly drawn) gave a parasite growth, % of DMSO control in assay [10] of 82.3%. Besides, the parasite growth remaining, % of DMSO control (lower = more inhibition) in assay [1] is 91.3%. In assay [2], the parasite growth, % of control (lower = inhibition) amounted to 101%. Moreover, the growth, % of control in [3] came out at 86.9%. In addition, in [4], the cell viability, % of control (lower = more cytotoxic) came to 225%. In addition, in [5], the viability (% of control) was determined as 6.64%. Further, the Potency entry in [6] and in [7] was “inactive” in each case. Moreover, the Potency in assay [8] is 9.35 µM (active); in assay [11], 14.8 µM (active).
`CNC(=O)[C@H](CC1=CN=C2C=CCC=C12)NC(=O)[C@@H](CC(=O)NO)CC(C)C` registered a parasite growth, % of DMSO control in assay [10] of 22%. For the same molecule, the parasite growth remaining, % of DMSO control (lower = more inhibition) in [1] was determined as 47.4%. For the same molecule, the parasite growth, % of control (lower = inhibition) in [2] was 26.7%. The same molecule returned a growth, % of control in [3] of 18.7%. For the same molecule, the cell viability, % of control (lower = more cytotoxic) in assay [4] worked out at 31.3%. In assay [5], this molecule displayed a viability (% of control) of 8.09%. Further, the Potency result in assay [6], in [7], in assay [8] and in assay [11] was “inactive” throughout.
`O=C(c1ccc(F)c(F)c1Nc1ccc(I)cc1F)N1CC(O)([C@H]2CCCCN2)C1` had a parasite growth, % of DMSO control in [10] of 11%. Further, the parasite growth remaining, % of DMSO control (lower = more inhibition) in assay [1] stood at 11.1%. In addition, the parasite growth, % of control (lower = inhibition) in assay [2] came out at 20.2%. Besides, the growth, % of control in [3] was 4.74%. Besides, in assay [4], the cell viability, % of control (lower = more cytotoxic) amounted to 3.78%. Moreover, the viability (% of control) in [5] worked out at 2.16%. In addition, the Potency result in [6] and in [7] was “inactive” throughout. The Potency in [8] was 26.4 µM (active); in [11], 20.9 µM (active).
